One assay deals with Klebsiella pneumoniae. As to conditions: Concentration 32 ug.mL-1; ASSAY_TEST Inhibition of Bacterial Growth; detection method Absorption (OD600); MEDIA CAMHB; plate type 384well; NBS; CORNING #3640; time 18 hr.
The next assay concerns Candida albicans. As to conditions: 32 ug/mL.
The next assay relates to Cryptococcus neoformans. As to conditions: Concentration 32 ug.mL-1; ASSAY_TEST Inhibition of Fungal Growth; detection method Resazurin; Absorption (OD600-OD570); plate type 384well; NBS; CORNING #3640. A general note: Alamar Blue is a resazurin reagent that responds to reducing activity.

Each structure is given as a SMILES string. Potency and affinity values are given separately.

Take `CCOC(=O)c1c(C)[nH]c2ccc(OC)cc12`: the Inhibition (usually the drop in the measured response relative to a control, in per cent) with Klebsiella pneumoniae was 6.33%; in the assay with Candida albicans it was 1.53%; with Cryptococcus neoformans it was -2.15%.
In the same order, the values of `COc1cc(C2c3c(nc4c(c3N)CCC4)Oc3ccc4ccccc4c32)ccc1O` (stereo not drawn) are 23.66%, -1.69% and -4.01%.
Taken in the same sequence, the figures for `N#Cc1c(N)nc(NCc2ccccc2)c(C#N)c1-c1ccccc1` were -1.47%, 0.34% and -28.27%.
In the same order, the values of `Cc1ccc(/C=N/NC(=O)c2c[nH]c3ccccc23)cc1` are 10.41%, 1.17% and -0.49%.
For the molecule `N#C/C(=C\c1ccccc1Cl)C(=O)c1ccccc1`, the Inhibition in the assay with Klebsiella pneumoniae is 13.98%; with Candida albicans, 10.6%; in the assay on Cryptococcus neoformans it was -6.26%.
As to `COc1nc2nc3c(c(N)c2cc1C#N)CCCC3.Cl`, the Inhibition in the assay on Klebsiella pneumoniae is 10.99%; in the assay on Candida albicans, 1.08%; in the assay with Cryptococcus neoformans, -96.28%.
With `CC1(C)OS(=O)(=O)C2=C1NC(N)=C(C#N)C2c1ccccc1` (stereo not drawn), the Inhibition in the assay with Klebsiella pneumoniae is 11.24%; in the assay with Candida albicans it was 0.27%; in the assay with Cryptococcus neoformans, -2.35%.
Taken in the same sequence, the figures for `O=C(NNC(Cc1ccccc1)Cc1ccccc1)c1cc2ccccc2[nH]1` were 6.36%, -2.25% and -1.71%.
Taken in the same sequence, the figures for `Nc1nc(N)c(C=O)c(-c2ccccc2)c1C=O` were -1.67%, 9.69% and -7.8%.
Taken in the same sequence, the figures for `N#Cc1cccnc1N` were 16.36%, 1.57% and -34.57%.
For the molecule `CC(C)(C)OC(=O)Nc1ccc(Cl)cn1`, the Inhibition is 13.6% with Klebsiella pneumoniae, -0.26% in the assay on Candida albicans and -54% in the assay with Cryptococcus neoformans.
In the same order, the values of `O=C(N/N=C/c1c[nH]c2ccccc12)C(c1ccccc1)c1ccccc1` are 10.97%, 1.46% and -1.94%.
In the same order, the values of `COc1nc(Cl)c(C#N)c(-c2ccccc2)c1C#N` are 0.27%, 31.9% and -41.05%.
In the same order, the values of `Nc1c2c(nc3c1C(c1c(Cl)cccc1Cl)c1ccc4ccccc4c1O3)CCCC2` (stereo not drawn) are 14.02%, -1.13% and -7.78%.
`CCOC(=O)c1cc2c(N)c3c(nc2nc1C)CCCC3`: the Inhibition was -0.45% in the assay with Klebsiella pneumoniae, 0.86% with Candida albicans and -82.76% in the assay with Cryptococcus neoformans.
As to `N#CC1=C(N)Oc2c(ccc3ccccc23)C1c1ccccc1` (stereo not drawn), the Inhibition is 10.23% in the assay on Klebsiella pneumoniae, 1.97% in the assay with Candida albicans and -37.74% with Cryptococcus neoformans.
`CN(C)c1nc(N)c(C#N)cc1C#N`: the Inhibition in the assay with Klebsiella pneumoniae is 27.85%; in the assay on Candida albicans it was 0.31%; with Cryptococcus neoformans, -5.23%.
Taken in the same sequence, the figures for `N#Cc1cc(C#N)c(NCCC2CCN(Cc3ccccc3)CC2)nc1N` were 15.31%, 0.11% and -88.16%.
In the same order, the values of `CC(C)(C)OC(=O)Nc1ccc(Br)cn1` are 23.74%, 1.83% and -55.05%.
In the same order, the values of `C#CCNc1nc(Cl)c(C#N)c(-c2ccccc2)c1C#N` are -23.73%, 1.27% and -7.07%.
Take `CNC(=O)c1c(Cl)c2cc(OCc3ccccc3)ccc2n1C`: the results for the Inhibition in the assay on Klebsiella pneumoniae, in the assay on Candida albicans and in the assay on Cryptococcus neoformans were 13.13%, 4.9% and -46.6%, respectively.
For `O=C(Cc1ccccc1)N/N=C/c1c[nH]c2ccccc12`, the Inhibition in the assay with Klebsiella pneumoniae was 20.21%; with Candida albicans it was 3.09%; in the assay with Cryptococcus neoformans, -2.34%.
In the same order, the values of `O=C1SC(SCc2ccccc2)=NC1=Cc1ccccc1` are 8.07%, 1.92% and -3.98%.
Consider `Cc1cc(Br)cc(C)c1NC=C(C#N)C#N`, for which the Inhibition with Klebsiella pneumoniae is -18.28%; with Candida albicans it was 1.62%; in the assay on Cryptococcus neoformans, -6.77%.
On to `Cc1nc2c3cnn(-c4ccccc4)c3ncn2n1`, for which the Inhibition in the assay on Klebsiella pneumoniae was 15.65%; in the assay on Candida albicans, 0.21%; with Cryptococcus neoformans it was -3.17%.
In the same order, the values of `COc1ccc(-c2cc(-c3cc4c(OC)ccc(OC)c4nc3Cl)cc(=O)[nH]2)cc1` are 5.89%, 0.7% and -87.69%.
Taken in the same sequence, the figures for `c1ccc(CNc2ncnc3c2cnn3-c2ccccc2)cc1` were -0.11%, 0.45% and -6.46%.
Turning to `O=C(O)c1c[nH]c2ccccc12`, the Inhibition with Klebsiella pneumoniae was -9.13%; with Candida albicans, 6.48%; in the assay on Cryptococcus neoformans, -9.05%.
In the same order, the values of `CC(C)NNC(=O)Cc1c[nH]c2ccccc12` are 18.29%, -0.05% and -1.92%.
On to `N#Cc1c(N)nc(S)c(C#N)c1-c1ccccc1`, for which the values for the Inhibition with Klebsiella pneumoniae, in the assay on Candida albicans and with Cryptococcus neoformans were 24.85%, 0.7% and 1.04%, respectively.
Taken in the same sequence, the figures for `C#CCN1CCc2nc3nc(N(C)C)c(C#N)cc3c(N)c2C1` were 15.18%, 3.18% and -99.98%.
In the same order, the values of `Cc1ccc2nc(Cl)c(/C=N/C(C)(C)C)cc2c1` are 7.37%, 7.21% and -0.47%.
Taken in the same sequence, the figures for `O[C@H]1CC[C@H](NCc2ccccc2)CC1` were 16.79%, -0.77% and -37.74%.
`O=C(Cc1c[nH]c2ccccc12)NN=Cc1ccccc1`: the Inhibition with Klebsiella pneumoniae is -6%; in the assay with Candida albicans, -0.87%; in the assay with Cryptococcus neoformans it was -1.93%.
With `CC(=O)CCc1c[nH]c2ccccc12`, the values for the Inhibition in the assay with Klebsiella pneumoniae, with Candida albicans and in the assay with Cryptococcus neoformans were 20.76%, 1.89% and -0.29%, respectively.
Turning to `CCOC(=O)c1c(C)nc(NCC2CCN(Cc3ccccc3)CC2)c(C#N)c1-c1ccccc1`, the Inhibition in the assay on Klebsiella pneumoniae was 9.84%; in the assay with Candida albicans, 2.46%; with Cryptococcus neoformans it was -54.17%.

Source of the values: ChEMBL document CHEMBL4513135, “CO-ADD screening of IQOG CSIS (Spain) compounds”.
